This is a sample that favours compounds with a hit; in the whole collection about 7.8% have one here.
HCMV antiviral = human cytomegalovirus inhibition; HFF cells, HCMV-luciferase reporter, 72 h; active compounds read low; AID 1259415; activity change, negative = inhibition, % at 57.5 µM; hit rate 4.5% among 410,000; in the data active = activity change below about -60%; inconclusive = no clear call, values can overlap the other calls; inactive = above about -39%
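Compounds were evaluated in HFFs infected with an HCMV luciferase reporter virus (MOI 1 PFU/cell). Luciferase in lysates collected 72 h post infection served as the replication measure.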
HCV inh = inhibitors of hepatitis C virus infection. Huh7.5.1 HCVcc-Cre infection, luciferase reporter, 44 h. Potency, µM (highest dose often 41.8 µM), for inactives: at the top dose activity change, negative = inhibition, actives largely listed as inhibitors. hit rate 3.4% among 340,000. AID 651820; active = well fitted inhibition curve with a large enough effect; inconclusive = small, poorly fitted or top-dose-only effect, or another doubt; inactive = no such curve, though single readings can be large or run the other way; note: potency is the fitted concentration of half-maximal effect
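Seed cells (1,000/well) for 4 h; treat with compound and infect with HCVcc-Cre, moi about 0.5. Incubate 44 h, then detect luciferase activity.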
Marburg entry inh = blocks Marburg virus binding to or entry into cells; Marburg virus pseudotyped entry inhibition, cell reporter; Potency, µM (top dose mostly 37.8 µM), inactives show at the highest dose activity change, negative = inhibition, usual class: inhibitors; hit rate 1.8% among 300,000; calls by dose curve; tested in HEK293 cells; note: potency is the fitted concentration of half-maximal effect
LASV entry inh = inhibitors of Lassa virus binding or cell entry. Lassa virus pseudotype entry inhibition, cell reporter. Potency, µM (top dose mostly 37.9 µM), for inactives: top-dose activity change, negative = inhibition, actives largely listed as inhibitors. hit rate 1.2% among 300,000. AID 540256; calls by dose curve; tested in HEK293 cells; note: potency is the fitted concentration of half-maximal effect; nearly all actives have a fitted effect of over 50% in size
Vaccinia mCherry = inhibitors of vaccinia virus infection (mCherry reporter signal); Vaccinia virus mCherry reporter infection, fluorescence; Potency, µM (top dose mostly 36.5 µM), without a hit: at the highest dose activity change, negative = inhibition, usual class: inhibitors; hit rate 0.63% among 310,000; calls by dose curve; tested in A549 cells; note: potency is the fitted concentration of half-maximal effect; nearly all actives have a fitted effect of over 35% in size
VACV Venus inh = inhibitors of vaccinia virus (Venus reporter) | Vaccinia virus Venus reporter expression, fluorescence | Potency, µM (doses to about 36.5 µM), for the others: at the highest dose activity change, negative = inhibition, hits mostly inhibitors | hit rate 0.46% among 330,000; calls by dose curve; tested in A549 cells; note: potency is the fitted concentration of half-maximal effect; nearly all actives have a fitted effect of over 30% in size
An asterisk follows results filed as active; i = inactive; ? = inconclusive; · = no result shown; [ ] = remark or other dose. % is set by controls: 0 for no effect and ±100 for the full control effect.

SMILES	HCMV antiviral	HCV inh	Marburg entry inh	LASV entry inh	Vaccinia mCherry	VACV Venus inh
CN1CCN(C2Cc3ccccc3Sc3cc(C(F)(F)F)ccc32)CC1 (stereo unspecified)	-109*	11µM*	?	?	?	-27%
N=C1C(c2nc3ccccc3s2)=C(O)CN1Cc1ccccc1	46	?	?	-16%	?	?
CC(C)OC(=O)c1ccc(N2CCN(c3ccccc3F)CC2)nc1	13	11µM*	·	·	·	·
CC(C)=CCOc1ccc2c(C)c(CCC(=O)N3C[C@H]4C[C@@H](C3)c3cccc(=O)n3C4)c(=O)oc2c1C	-8	·	·	·	·	·
COC(=O)[C@@H]1[C@@H](CO)[C@@H]2Cn3c(cccc3=O)[C@H]1N2S(=O)(=O)c1cccc(C)c1	21	·	·	·	·	·
CCn1cc2nc(SCc3cc(C)ccc3C)n(CCc3ccccc3)c(=O)c2n1	-86*	·	·	4µM*	?	-21%
CCCCn1c(SCC(=O)Nc2cccc(OC)c2)nc2ccsc2c1=O	-23	·	·	-30%[46.1 µM]	-17%	-20%
Cc1ccc(-n2nc(CO)c(C(=O)NCc3cccnc3)n2)cc1C	19	·	?	?	-27%	-15%
CCC1CN(CCNC(=O)c2cc3ccccc3oc2=O)Cc2cc(OC)ccc2O1 (stereo unspecified)	·	·	·	·	-6%	-2%
O=C(Cn1nnc(-c2ccccc2)n1)N/N=C/c1cc([N+](=O)[O-])ccc1O	-73*	?	3%	3%	-5%	5%
O=C1CN(C(=O)/C=C/c2ccc(Cl)cc2Cl)CCN1	13	-1%	?	2%[46.1 µM]	-9%	-3%
C/C(CCN1CCCc2nc(C)c(C)cc21)=N\OC[C@@H](O)[C@@H]1O[C@@H]2OC(C)(C)O[C@@H]2[C@H]1O	·	·	-8%[14.2 µM]	·	·	·
CCOc1cc(/C=C/c2nc3ccccc3c(=O)[nH]2)ccc1O	109	-17%	·	·	·	·
COc1ccccc1C(=O)NCC(=O)N/N=C/c1cc(Br)ccc1OC(=O)/C=C\c1ccco1	-37	?	2%	10%	·	·
O=C(N/N=C/c1cccnc1)c1cccc(Cl)c1	14	3%	1%[46.1 µM]	23%[46.1 µM]	-14%	-18%
CC(=O)c1cccc(NC(=O)c2cc(-c3ccncc3)nc3ccccc23)c1	5	?	·	·	·	·
COc1cccc([C@@H]2Oc3ccc(OC)cc3C[C@@H]2OC(=O)N[C@H]2CCCc3ccccc32)c1	·	·	3%[14.2 µM]	·	·	·
COc1ccccc1NC(=O)Nc1nc(CC(=O)NCc2ccccn2)cs1	-4	?	-6%	-16%	i	-9%
O=S(=O)(c1cccc(-c2nnc(SCc3nc4ccccc4s3)o2)c1)N1CCOCC1	50	?	1%	-20%	13µM*	?
N#C/C(=C\c1cccc([N+](=O)[O-])c1)C(=O)NCc1ccc(Cl)cc1	-98*	-27%	?	0%	-18%	-11%
Cc1nc2ccccn2c1C(=O)N/N=C/c1cc(C)n(-c2ccc(Br)cc2)c1C	?	4µM*	?	-17%	·	·
CCC(CC)NCc1ccc2c(c1)c1ccccc1n2CC	-33	13µM*	?	?	·	·
O=C(O)CN1C(=O)/C(=C\c2cccc(OCc3ccc(F)cc3)c2)SC1=S	-12	17%	-3%[46.1 µM]	16%[46.1 µM]	i	5%
COc1cc(CNCc2ccccn2)ccc1OCc1ccccc1Cl	-67*	?	?	-18%	-21%	-22%
CN(CCc1ccccc1)C(=O)c1[nH]c(C(F)(F)F)nc1-c1ccccc1	-11	·	·	·	i	3%
SMILES	HCMV antiviral	HCV inh	Marburg entry inh	LASV entry inh	Vaccinia mCherry	VACV Venus inh
CCCc1[nH]nc2c1C(/C(C)=C/c1ccccc1)C(C#N)=C(N)O2 (stereo unspecified)	-83*	-11%	?	-13%	-5%	0%
CC(=NCc1ccc(F)cc1)c1c(O)n(C)c(=O)n(C)c1=O	-25	-13%	0.33µM*	-5%	·	·
COc1ccc(/C=C/C(=O)c2ccc([N+](=O)[O-])o2)cc1	44	18%	·	·	?	?
O=C(Nc1cccc(-c2nc3ncccc3o2)c1)c1sc2cc(Cl)ccc2c1Cl	20	8.9µM*	?	-16%	i	-7%
CCCNCC(O)COc1ccccc1C(=O)CCc1ccccc1 (stereo unspecified)	28	-17%[8.37 µM]	9.2µM*	?	-20%	-14%
C/C(=N\Nc1cc(N2CCCCC2)nc(C)n1)c1ccc(Br)cc1	-67*	11µM*	·	·	·	·
CCOc1cc(CNC(=O)c2ccc(NC(=O)c3nsc4ccccc34)cc2)ccc1OC	152	·	·	28%[46.1 µM]	-13%[7.34 µM]	-5%[7.34 µM]
CCc1cccc(NC(=O)Cc2ccc(OC)c(OC)c2)c1	-82*	?	?	?	-26%	-16%
CCOC(=O)/C(=N\Nc1ccccc1[N+](=O)[O-])c1csc(N)n1	-65*	?	·	·	-24%	?
O=C(NCC1CC1)c1cnc(N2CCN(Cc3cccc(F)c3)C2=O)s1	-99*	·	·	·	·	·
CCOc1ccc(C(=O)Nc2nc3ccccc3[nH]2)cc1OCC	-63*	?	11µM*	·	?	-29%
O=C(CN1c2ccccc2S(=O)(=O)c2ccccc21)Nc1ccccc1F	-63*	-3%	2%[46.1 µM]	-14%[46.1 µM]	-20%	-19%
Cc1[nH]c(C)c(S(=O)(=O)NCc2ccc(OC(C)C)cc2)c1C(=O)N1CCCC1	-31	5%	·	·	-11%[7.34 µM]	-11%[7.34 µM]
Cc1cc(N2CCCC2)ccc1NC(=O)COc1cccc(C(F)(F)F)c1	-70*	13µM*	·	·	·	·
Cc1cccc(C)c1OCC(O)CNC(C)C (stereo unspecified)	-10	13%	8%	17%	-13%	-1%
O=C(c1ccccc1Cl)N1CCN(S(=O)(=O)c2cccs2)CC1	21	·	2%	17%	-3%	-14%
c1ccc(COc2ncnc3c2ncn3CCCNC2CCN(Cc3ccccc3)CC2)cc1	-86*	·	·	·	-30%	?
COc1cccc(C(=O)N2CCc3c([nH]c4ccccc34)C2c2ccc(SC)cc2)c1 (stereo unspecified)	-64*	·	·	?	-16%	-7%
COC(=O)[C@@H]1[C@@H](CO)[C@@H]2Cn3c(cccc3=O)[C@H]1N2C(=O)Nc1cc(F)ccc1F	4	·	·	·	·	·
COc1cccc(C2(CC(=O)N3CCC(c4nc5ccc(F)cc5[nH]4)CC3)CC(=O)N(C)C2=O)c1 (stereo unspecified)	·	·	·	·	-3%	-2%
CCOc1ccc(CCNC(=O)c2cnc3c(-c4ccc(F)cc4)c(C)nn3c2C)cc1OCC	16	·	·	1%[46.1 µM]	-15%	-17%

Screens: PubChem BioAssay, National Center for Advancing Translational Sciences (NCATS)
